This note sets out measurements from PubChem BioAssay (NCATS).

Unmarked numbers belong to inactive results. For part of these data: Measured potencies and affinities stand elsewhere. The source made the active and inactive calls.

Usually AC50 stands for the concentration giving half of the maximal activity seen.

For assay [1] the following is noted: Ebola virus entry assay, green fluorescence channel.
The conditions of assay [2]: Ebola virus entry assay, blue channel fluorescence.
The conditions of assay [3]: Ebola virus entry assay, green fluorescence channel. The source holds these as a separate data set.
The conditions of assay [4]: Ebola virus entry assay, ratio channel readout.
The conditions of assay [5]: Ebola virus entry assay, blue channel fluorescence. The source holds these as a separate data set.
The conditions of assay [6]: Ebola virus entry assay, ratio channel.
For efficacy in this document: 0% is about no effect.

Turning to `CNC(=O)c1cc(Oc2ccc(NC(=O)Nc3ccc(Cl)c(C(F)(F)F)c3)cc2)ccn1`, the efficacy in assay [1] was 20.4%. In addition, the compound was called inactive in assay [2], in assay [3], in assay [4] and in assay [6]. For the same compound, in assay [5], the AC50 is 39.8 µM (active).
Turning to `CN(C)CCC[C@@]1(c2ccc(F)cc2)OCc2cc(C#N)ccc21`, the efficacy in assay [1] was 55%. Besides, the compound was called inactive in assay [2], in assay [3], in assay [4] and in assay [6]. In addition, the concentration at half-maximal activity (AC50) in assay [5] was 39.8 µM (active).
For the compound `O=C1Nc2ccc(Cl)cc2[C@@](C#CC2CC2)(C(F)(F)F)O1`, the efficacy in assay [1] was -11.3%. In addition, the compound was classed as inactive in assay [2], in assay [3] and in assay [4]. In addition, the results for the concentration at half-maximal activity (AC50) in assay [5] and in assay [6] were 17.8 µM (active) and 22.4 µM (active), respectively.
Take `Cc1ccc(NC(=O)c2ccc(CN3CCN(C)CC3)cc2)cc1Nc1nccc(-c2cccnc2)n1`: the efficacy in assay [1] was 71.5%. Moreover, the call in assay [2], in assay [3] and in assay [4] was inactive. For the same compound, the AC50 in assay [5] was 22.4 µM (active); in assay [6], 12.6 µM (active).
`CNCC[C@H](Oc1cccc2ccccc12)c1cccs1`: the efficacy in assay [1] was -133%. Further, the AC50 in assay [2] is 11.2 µM (active); in assay [5] it was 6.31 µM (active); in assay [6], 3.55 µM (active). For the same compound, the compound was classed as inactive in assay [3] and in assay [4].
`Nc1cccc2c1CN(C1CCC(=O)NC1=O)C2=O` (centres undefined): the efficacy in assay [1] is 15.2%. The outcome in assay [2], in assay [3], in assay [4], in assay [5] and in assay [6] was inactive.
For `CCc1c2c(nc3ccc(OC(=O)N4CCC(N5CCCCC5)CC4)cc13)-c1cc3c(c(=O)n1C2)COC(=O)[C@]3(O)CC`, the efficacy in assay [1] was 45.7%. Also, the outcome in assay [2], in assay [3] and in assay [4] was inactive. Further, the AC50 in assay [5] is 20 µM (active); in assay [6], 28.2 µM (active).
With `CC(=O)Oc1cc2c(s1)CCN(C(C(=O)C1CC1)c1ccccc1F)C2` (centres undefined), the efficacy in assay [1] was 43.8%. The call in assay [2], in assay [3], in assay [4], in assay [5] and in assay [6] was inactive.
For `C#Cc1cccc(Nc2ncnc3cc(OCCOC)c(OCCOC)cc23)c1`, the efficacy in assay [1] was -13.7%. Moreover, the compound was classed as inactive in assay [2], in assay [3], in assay [4], in assay [5] and in assay [6].
Turning to `CNCCCC1c2ccccc2C=Cc2ccccc21`, the efficacy in assay [1] was 60.1%. In addition, the AC50 in assay [2] was 11.2 µM (active); in assay [4], 8.92 µM (active); in assay [5], 10 µM (active); in assay [6], 8.91 µM (active). Moreover, the compound was called inactive in assay [3].
With `CN1CCN(C2=Nc3ccccc3Oc3ccc(Cl)cc32)CC1`, in assay [1], the efficacy is 112%. Also, the result in assay [2], in assay [3] and in assay [4] was inactive. In addition, the half-maximal activity concentration (AC50) in assay [5] is 39.8 µM (active); in assay [6], 31.6 µM (active).
Take `COc1cc2ncnc(Nc3ccc(F)c(Cl)c3)c2cc1OCCCN1CCOCC1`: the efficacy in assay [1] is 41.5%. Besides, the values for the AC50 in assay [2], in assay [5] and in assay [6] were 15.8 µM (active), 2.82 µM (active) and 2.51 µM (active), respectively. Moreover, the outcome in assay [3] and in assay [4] was inactive.
Regarding `CCCN[C@H]1CCc2nc(N)sc2C1`, the efficacy in assay [1] is -13.1%. For the same compound, the compound was called inactive in assay [2], in assay [3], in assay [4], in assay [5] and in assay [6].
As for `CC1(C)O[C@@H]2[C@@H](CO[C@@]3(COS(N)(=O)=O)OC(C)(C)O[C@@H]23)O1`, the efficacy in assay [1] was -13.6%. Besides, the compound was classed as inactive in assay [2], in assay [3], in assay [4], in assay [5] and in assay [6].
Consider `CN(C)CCOC(c1ccc(Cl)cc1)c1ccccn1` (centres undefined), for which the efficacy in assay [1] was 34.3%. The outcome in assay [2], in assay [3], in assay [4] and in assay [6] was inactive. Further, in assay [5], the AC50 is 22.4 µM (active).
Take `CCCNCC(O)COc1ccccc1C(=O)CCc1ccccc1` (centres undefined): in assay [1], the efficacy was 86.9%. In addition, the concentration at half-maximal activity (AC50) in assay [2] was 11.2 µM (active); in assay [4], 8.92 µM (active); in assay [5], 8.91 µM (active); in assay [6], 7.94 µM (active). Also, the call in assay [3] was inactive.
Turning to `OC(CCN1CCCC1)(c1ccccc1)C1CCCCC1` (centres undefined), the efficacy in assay [1] is 120%. In addition, the outcome in assay [2], in assay [3] and in assay [4] was inactive. For the same compound, the AC50 in assay [5] was 25.1 µM (active); in assay [6] it was 20 µM (active).
`O=P(O)(O)C(O)(Cc1cccnc1)P(=O)(O)O`: in assay [1], the efficacy is -17.5%. For the same compound, the compound was classed as inactive in assay [2], in assay [3], in assay [4], in assay [5] and in assay [6].
For `CC(=O)N[C@@H](CS)C(=O)O`, the efficacy in assay [1] is -17.9%. In addition, the compound was classed as inactive in assay [2], in assay [3], in assay [4], in assay [5] and in assay [6].
Consider `CCC1(c2ccccc2)C(=O)NCNC1=O`, for which the efficacy in assay [1] was -13.6%. The call in assay [2], in assay [3], in assay [4], in assay [5] and in assay [6] was inactive.
Regarding `CCCSc1ccc2nc(NC(=O)OC)[nH]c2c1`, the efficacy in assay [1] was 60.2%. For the same compound, the result in assay [2], in assay [3] and in assay [4] was inactive. In addition, the concentration at half-maximal activity (AC50) was 3.16 µM (active) in assay [5] and 3.98 µM (active) in assay [6].
As for `COc1cc2nc(N3CCN(C(=O)C4CCCO4)CC3)nc(N)c2cc1OC` (centres undefined), the efficacy in assay [1] is 13%. For the same compound, the outcome in assay [2], in assay [3], in assay [4] and in assay [6] was inactive. Also, the AC50 in assay [5] was 35.5 µM (active).
Turning to `CCCCCOC(=O)Nc1nc(=O)n([C@@H]2O[C@H](C)[C@@H](O)[C@H]2O)cc1F`, the efficacy in assay [1] was 20.9%. The result in assay [2], in assay [3], in assay [4], in assay [5] and in assay [6] was inactive.
Regarding `COc1c(C)c2c(c(O)c1C/C=C(\C)CCC(=O)O)C(=O)OC2`, the efficacy in assay [1] was 11.2%. The call in assay [2], in assay [3], in assay [4], in assay [5] and in assay [6] was inactive.
